# Source: PubChem (several laboratories)
# RTF Ca sens act: cardiac RTF calcium sensitivity activators, primary screen, biochemical, IANBD-TnC fluorescence, EC20 calcium; Troponin I, cardiac muscle (Homo sapiens) + Troponin T, cardiac muscle (Homo sapiens) + …; IANBD-labeled TnC RTF fluorescence at EC20 calcium; 0% EC20 calcium, 100% full calcium; activation, % at 7.2 µM; 0.24% of 340,000 active;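 active = activation above the mean over all tested compounds plus 3 SD, cut at about 30% in these data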;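 note: rise in fluorescence read as greater calcium sensitivity of cardiac thin filaments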
# ANO1 block: TMEM16A chloride channel inhibitors, primary screen, cell-based, HTS; Anoctamin-1 (Mus musculus), Q8BHY3; HEK293 TMEM16A/YFP iodide influx fluorescence, ionomycin; normalized B-score (activity score, 25-100; higher = stronger inhibition) at 10 µM; 1.2% of 310,000 active; AID 588511, 2011;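 active = ratio plate-corrected score three or more library SD toward inhibition, starting fluorescence score within five deviations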;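 note: score derived from kinetic fluorescence span divided by baseline fluorescence per well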
# Target sequence (Q8BHY3 whole entry, looked up): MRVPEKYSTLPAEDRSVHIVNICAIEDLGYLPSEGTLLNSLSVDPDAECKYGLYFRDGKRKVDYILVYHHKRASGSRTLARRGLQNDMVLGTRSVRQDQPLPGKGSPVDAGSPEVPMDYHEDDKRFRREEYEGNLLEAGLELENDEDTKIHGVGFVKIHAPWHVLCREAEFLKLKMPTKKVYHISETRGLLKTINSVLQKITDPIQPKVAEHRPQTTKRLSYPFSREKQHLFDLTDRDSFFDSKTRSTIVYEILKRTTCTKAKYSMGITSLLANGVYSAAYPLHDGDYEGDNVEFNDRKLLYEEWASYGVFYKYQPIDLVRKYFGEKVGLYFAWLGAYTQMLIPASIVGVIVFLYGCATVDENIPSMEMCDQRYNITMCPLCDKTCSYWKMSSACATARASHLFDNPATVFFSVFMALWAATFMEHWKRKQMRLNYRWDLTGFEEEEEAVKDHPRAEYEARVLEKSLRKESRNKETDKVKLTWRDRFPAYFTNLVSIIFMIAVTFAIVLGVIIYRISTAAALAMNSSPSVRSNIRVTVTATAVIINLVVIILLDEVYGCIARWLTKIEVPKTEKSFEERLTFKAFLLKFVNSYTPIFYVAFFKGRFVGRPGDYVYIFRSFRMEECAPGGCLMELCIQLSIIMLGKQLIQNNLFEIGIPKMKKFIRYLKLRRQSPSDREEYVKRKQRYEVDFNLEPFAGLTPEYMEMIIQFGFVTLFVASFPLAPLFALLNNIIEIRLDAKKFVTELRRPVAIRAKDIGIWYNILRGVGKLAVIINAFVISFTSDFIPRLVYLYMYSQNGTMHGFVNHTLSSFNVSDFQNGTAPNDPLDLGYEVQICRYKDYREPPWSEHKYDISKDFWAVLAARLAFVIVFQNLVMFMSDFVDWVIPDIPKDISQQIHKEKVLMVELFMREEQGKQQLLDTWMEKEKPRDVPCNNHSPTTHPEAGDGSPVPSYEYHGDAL
# CRFBP-R2 block: antagonists of CRF-BP/CRF-R2 complex, primary screen, cell-based, HEK293, calcium dye fluorescence, uHTS; CRF-induced calcium fluorescence; inhibition, % at 11.8 µM; 0.59% of 350,000 active; AID 588475, 2011;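 active = inhibition of the ligand-induced calcium signal above about 50% at the single tested concentration, limit read from the data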
# ANO1 activ: TMEM16A chloride channel activators or potentiators, primary screen, cell-based, HTS. Anoctamin-1 (Mus musculus), Q8BHY3. B-score at 10 µM. AID 623877, 2012. HEK293 TMEM16A/YFP-H148Q/I152L, iodide quench fluorescence; hits give low values. 0.3% of 340,000 active;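 active = fluorescence-ratio B-score plate-corrected deviation score at least 3 library SD below zero, with starting fluorescence score within 5 deviations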;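 note: channel opened by trigger with iodide after compound preincubation; score built on the fluorescence ratio of max minus min over baseline; more negative score means more quench and so TMEM16A activation or potentiation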
# Cardiac RTF inh: cardiac RTF calcium sensitivity inhibitors, primary screen, biochemical, IANBD-TnC fluorescence, EC70 calcium. Troponin I, cardiac muscle (Homo sapiens) + Troponin T, cardiac muscle (Homo sapiens) + …. IANBD-labeled cardiac RTF, Ca2+ fluorescence. inhibition, % at 7.15 µM. 0.12% of 340,000 active;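 active = inhibition above the mean inhibition of all tested compounds plus 3 SD, cut at about 17% in these data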;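 note: assay run at fixed EC70 calcium of 1.6 mM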
# CRFR2-BP ag: agonists of CRF-BP/CRF-R2 complex, primary screen, cell-based, HEK293, calcium dye fluorescence, uHTS; calcium dye fluorescence (FLIPR); percent of saturating CRF peptide response; 0.46% of 350,000 active; activation, % at 13.2 µM; CRF-binding protein / CRF receptor 2 complex (human);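 active = activation of at least 50%, plus an integration ratio under a set limit after plate pattern correction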;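 note: plate controls were neutral control wells without compound for no effect and CRF at EC100 for full effect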
# RTF inh confirm: cardiac RTF calcium sensitivity inhibitors, confirmation, biochemical, fluorescence readout | shares compounds with Cardiac RTF inh | reconstituted cardiac thin filaments | inhibition, % at 7.15 µM | 8% of 360 active | AID 504635, 2011; in the data active = inhibition above about 18%
# * hit, by the source's call; i = inactive; · = no result shown; + = active, no number. Shown are actives, neighbours in structure and some others; about 2.4% of the full set was active somewhere.
SMILES,RTF Ca sens act,ANO1 block,CRFBP-R2 block,ANO1 activ,Cardiac RTF inh,CRFR2-BP ag,RTF inh confirm
CCOC(=O)c1cnn(-c2ccccc2)c1-n1cccc1C(=O)C(=O)Nc1ccccc1,4,i,-10,i,-10,1,·
O=C(O)CSc1cc(C(=O)c2ccccc2O)cn2c(=O)c3c4c(sc3nc12)CCCC4,-8,·,5,i,22*,0,5
CCN1C(=O)/C(=C2/Sc3ccccc3N2CC)SC1=S,10,i,-4,i,-11,5,·
Oc1cccc2ccc[n+](CC(O)Cn3c4ccccc4c4ccccc43)c12 (configuration not stated),5,i,6,i,19*,-3,-1
O=C1CCC/C(=N/Nc2ccc(Cl)cc2)C1,4,i,-23,i,6,4,·
O=C(NCCc1c[nH]c2ccccc12)C(=O)NCC1OCCN1S(=O)(=O)c1ccccc1 (configuration not stated),-1,i,2,i,18*,-1,-5
Cc1ccc(N2C(=O)CSC2c2cccs2)cc1 (configuration not stated),0,i,11,i,-24,0,·
COc1cccc(-n2c(SCc3cc(=O)oc4cc(O)c(O)cc34)nc3ccccc3c2=O)c1,-20,i,-20,i,17*,0,-2
Fc1cccc(CCN2CCNC[C@@H]2CC2CCCCC2)c1,7,·,-5,i,2,1,·
Cc1c(Cl)cccc1NS(=O)(=O)c1ccc2c(c1)C1C=CCC1C(c1ccc(C(=O)O)cc1)N2 (configuration not stated),-33,i,-11,i,31*,4,-14
COCCCNC(=O)C1=CCN(S(=O)(=O)c2ccc(OC)cc2)CC1,-3,i,-7,i,-2,0,·
O=C1c2ccccc2-c2nnc(-c3ccccc3)cc21,9,i,17,i,-3,-1,·
Cc1ccc(/C=C2\C(=O)ON=C2c2ccccc2)o1,·,i,-8,i,·,2,·
CSCCC(NC(=O)c1ccccc1)C(=O)N/N=C(\C)Cc1ccccc1 (configuration not stated),6,i,-35,i,-12,44,·
COCCN1CCN(Cc2nc(C3(c4ccc(C)cc4)CCCC3)no2)CC1,-1,i,-25,i,19*,0,-2
Cc1nn(CC(=O)NCCCN2CCCC2)c(=O)c2nn(-c3ccccc3)c(C)c12,1,i,-13,i,19*,3,-1
O=C(O)c1ccc(-n2cccc2/C=C2/NC(=O)N(c3ccccc3)C2=O)cc1,-7,i,7,i,17*,0,7
O=C(NCc1ccc(Cl)cc1)C1CCN(C(=O)c2ccc(Cl)cc2)CC1,0,·,-3,i,-2,-3,·
COC(=O)c1cc2oc(C)cc2n1CC(=O)N(C)c1ccccc1,-2,i,-1,i,17*,0,-3
COc1cc(-c2nnc(SCc3cc(=O)oc4cc(O)c(O)cc34)o2)cc(OC)c1OC,-31,i,5,i,30*,-1,17*
O=C(Nc1nc(-c2ccc(S(=O)(=O)N3CCOCC3)cc2)cs1)c1ccccc1,-4,i,-8,i,-5,0,·
Cc1ccccc1NC(=O)c1sc(NC(=O)COc2ccccc2)c(C#N)c1C,-1,i,41,i,18*,36,-3
CNS(=O)(=O)c1ccc(CNC[C@H]2O[C@@H](n3ccc(N)nc3=O)[C@H](O)[C@@H]2O)cc1,·,·,-6,·,·,-1,·
COc1ccc2[nH]c3c(N4CCN(Cc5ccc6c(c5)OCO6)CC4)ncnc3c2c1,-3,i,3,i,4,-3,·
O=C(O)c1cc(N2N=C(C(F)(F)F)/C(=C/C=C/c3ccco3)C2=O)ccc1Cl,-62,·,4,i,111*,5,57*
SMILES,RTF Ca sens act,ANO1 block,CRFBP-R2 block,ANO1 activ,Cardiac RTF inh,CRFR2-BP ag,RTF inh confirm
CCOc1ccc(Br)cc1S(=O)(=O)Nc1cccc(S(=O)(=O)N2CCOCC2)c1,-3,·,8,i,-4,0,·
O=C(O)c1ccc(-n2cccc2/C=C2/SC(=O)N(CC(=O)N3CCCC3)C2=O)cc1,-8,i,19,i,26*,0,8
CC1(C)C(/C=C/C=C/C=C/C=C2\N(CCCCS(=O)(=O)O)c3ccc4ccccc4c3C2(C)C)=[N+](CCCCS(=O)(=O)[O-])c2ccc3ccccc3c21,-11,i,69*,i,20*,2,-46
CCN1CCN(c2cc(N3CCN(C(=O)c4ccco4)CC3)c3c4c(onc24)-c2ccccc2C3=O)CC1,2,i,-3,i,3,0,·
Cc1onc(C(=O)NC(C)c2ccccc2)c1[N+](=O)[O-] (configuration not stated),1,i,5,i,-9,-2,·
CO/N=C/C=C1/N(C)c2ccccc2C1(C)C,1,i,-4,i,-3,0,·
OCc1nc2ccccc2n1Cc1ccc(Cl)cc1,8,i,13,i,-7,0,·
Cc1cccc(C(C)C)c1NC(=O)c1ccc(CN(c2ccccc2)S(=O)(=O)c2ccccc2)cc1,5,i,22,i,-6,-1,·
CC1(C)CC(=O)C2=C(C1)Nc1ccccc1NC2c1cccs1 (configuration not stated),-4,i,13,i,19*,2,-1
CC(=O)Nc1ccc2ccccc2c1,-8,i,19,i,24*,3,-2
O=C(CSc1ccc(-c2nc3ccccc3[nH]2)cn1)Nc1ccc2c(c1)OCCO2,-1,i,4,i,21*,0,-3
COc1ccc(N(CC(=O)N2CCOCC2)S(C)(=O)=O)cc1OC,-1,i,2,i,-2,0,·
O=[N+]([O-])c1cc2c(cc1Br)CCN2,3,i,-1,i,2,-1,·
CS(=O)(=O)C1=NSC2=NC(=O)/C(=C\c3ccc(-c4ccccc4)o3)C(=N)N21,·,i,·,·,·,·,·
